# Laboratory results reported in PubChem BioAssay (NCI).
# Compounds without any hit were thinned out: in the full panel of roughly 79,000, 15% have a hit. Activity calls are given as the source filed them. No stated cut-off is given here; in the data, active means growth inhibition above about 70%; inactive means the rest.
# Experiment: NCI Yeast Anticancer Drug Screen. Data for the sgs1 mgt1 strain (AID 161);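 further: 0% = growth of cultures given vehicle only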
# Details: S. cerevisiae sgs1 mgt1 strain, at 50.0 µM, hits give high values
# Procedure, shortened: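 Compounds are added to genetically altered yeast, and growth is compared with cultures given vehicle alone to give percent inhibition.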
row,SMILES,growth inhibition
1,O=[N+]([O-])C(=C1NCCN1)C(Cl)=C(Cl)Cl,5.3% (inactive)
2,O=C1C(=S)Nc2c(F)cccc21,24.2% (inactive)
3,c1ccc2oc(C34OC5CC(CC(C5)O3)O4)nc2c1,21.9% (inactive)
4,CCOC(=O)CCC(NC(=O)C(N)c1ccc([N+](=O)[O-])cc1)C(=O)NC(CCC(=O)OCC)C(=O)OCC (stereo not given),1.2% (inactive)
5,C=C(/C=C/CCCC)NC(=O)OCc1ccccc1,8% (inactive)
6,CC1=NN2C(=O)C(c3ccccc3)SC2=NC(C)(C)C1 (stereo not given),4.05% (inactive)
7,COc1ccc(Cc2cc3c(cc2OCC(=O)Nc2ccccn2)OCO3)cc1,6.25% (inactive)
8,NCCCc1ccc2oc3ccccc3c2c1,13.9% (inactive)
9,Cc1ccccc1CCCC(C(=O)O)C(=O)O,10.8% (inactive)
10,CC(C)(C)NC(=O)Oc1ccc(Br)cc1Br,18.6% (inactive)
11,CC(C)CCNCCC(C)C,-2.85% (inactive)
12,CCOC(=O)/C(=C\c1ccc(OCc2ccccc2)c(OC)c1)C(=O)c1ccccc1,8.3% (inactive)
13,COc1ccc2nc(-c3ccccc3)cc(N=[N+]=[N-])c2c1,-12.7% (inactive)
14,Cc1ccc(-c2n[nH]c(=O)n2N2C(=O)C=CC2=O)cc1,-26.3% (inactive)
15,CC(=O)OCCOCNC(=S)N/N=C(\C)c1cccs1,4.8% (inactive)
16,CN(N)C(=O)Nc1cccc(Cl)c1,16.4% (inactive)
17,C#CC1(O)CCCCCCCCC2(CCCCCCCC1)OCCO2,-18.2% (inactive)
18,CCOC(=O)C1=C(NC(=O)C(c2ccccc2)c2ccccc2)OCC1,5.05% (inactive)
19,Cc1cc(Cl)ccc1NC(=O)NC(C)(C)COC(=O)Nc1cccc(Cl)c1,23.4% (inactive)
20,COc1cc(/C=C\C(=O)c2cccc([N+](=O)[O-])c2)cc(OC)c1OC,13.9% (inactive)

row,SMILES,growth inhibition
1,Cc1ccc(NC(=O)c2ccc(Cl)cc2)cc1,8.85% (inactive)
2,CCCCCCCCCC(=O)OCC1OC(n2cc(F)c(=O)[nH]c2=O)C(N)C(OC(=O)CCCCCCCCC)C1O (stereo not given),17.1% (inactive)
3,O=S1(=O)CCC(Br)c2ccccc21 (stereo not given),0.4% (inactive)
4,O=C(O)Cn1cc(I)c(=O)c(I)c1,-7.2% (inactive)
5,CC(Nc1ncccn1)Nc1ncccn1,7.75% (inactive)
6,COc1cc(/C=C\c2ccc(SC)cc2)cc(OC)c1OC,28.9% (inactive)
7,COc1ccc(C2=NOC3COC4C=CC=CC4OCC23)cc1 (stereo not given),-13.6% (inactive)
8,CC1CCC2(C)OC1OC2CN (stereo not given),-2.2% (inactive)
9,c1ccc(-c2nsc3ccccc23)cc1,-8.25% (inactive)
10,Fc1ccc(-c2ccc(Br)cc2)cc1,2.05% (inactive)
11,BrCc1cccc2cccc(CBr)c12,10.4% (inactive)
12,CCc1cccc(CC)c1NC(=S)NN,41.9% (inactive)
13,COc1ccc(C(C)(C)C#N)cc1,-5.95% (inactive)
14,O=c1c(-c2ccccc2)coc2ccccc12,8.15% (inactive)
15,NCCc1ccc(O)c(O)c1,-1.55% (inactive)
16,CCOC1=NC(C)C(C)N1 (stereo not given),-13.4% (inactive)
17,COC(=O)C1(CC(=O)CC(=O)CC2(C(=O)OC)NC(=S)NC(=O)C2C#N)NC(=S)NC(=O)C1C#N (stereo not given),-24.6% (inactive)
18,COc1ccc(C#N)c(-c2ccccc2)c1,17.5% (inactive)
19,COc1c(-c2ccc(F)cc2)oc2c(CC(=O)O)cccc2c1=O,-27.1% (inactive)
20,O=S(=O)(Cl)c1cccc2c(S(=O)(=O)Cl)cccc12,15.4% (inactive)

# Experiment: NCI Yeast Anticancer Drug Screen. Data for the cln2 rad14 strain (AID 165);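 further: 0% = growth equal to vehicle treated cultures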
# Details: S. cerevisiae cln2 rad14 strain, at 50.0 µM, hits give high values
# Procedure, shortened: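 Yeast strain cln2 rad14, bearing defects in cell cycle control and DNA repair, serves as the test system; values reflect growth inhibition compared with vehicle.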
row,SMILES,growth inhibition
1,O=[N+]([O-])C(=C1NCCN1)C(Cl)=C(Cl)Cl,-18.6% (inactive)
2,O=C1C(=S)Nc2c(F)cccc21,39.6% (inactive)
3,c1ccc2oc(C34OC5CC(CC(C5)O3)O4)nc2c1,11.1% (inactive)
4,CCOC(=O)CCC(NC(=O)C(N)c1ccc([N+](=O)[O-])cc1)C(=O)NC(CCC(=O)OCC)C(=O)OCC (stereo not given),0.5% (inactive)
5,C=C(/C=C/CCCC)NC(=O)OCc1ccccc1,-39.5% (inactive)
6,CC1=NN2C(=O)C(c3ccccc3)SC2=NC(C)(C)C1 (stereo not given),26.6% (inactive)
7,COc1ccc(Cc2cc3c(cc2OCC(=O)Nc2ccccn2)OCO3)cc1,19.3% (inactive)
8,NCCCc1ccc2oc3ccccc3c2c1,15.5% (inactive)
9,Cc1ccccc1CCCC(C(=O)O)C(=O)O,-2.8% (inactive)
10,CC(C)(C)NC(=O)Oc1ccc(Br)cc1Br,-14.2% (inactive)
11,CC(C)CCNCCC(C)C,-36.3% (inactive)
12,CCOC(=O)/C(=C\c1ccc(OCc2ccccc2)c(OC)c1)C(=O)c1ccccc1,-5.15% (inactive)
13,COc1ccc2nc(-c3ccccc3)cc(N=[N+]=[N-])c2c1,-5.35% (inactive)
14,Cc1ccc(-c2n[nH]c(=O)n2N2C(=O)C=CC2=O)cc1,-1.2% (inactive)
15,CC(=O)OCCOCNC(=S)N/N=C(\C)c1cccs1,34.1% (inactive)
16,CN(N)C(=O)Nc1cccc(Cl)c1,-5.25% (inactive)
17,C#CC1(O)CCCCCCCCC2(CCCCCCCC1)OCCO2,13.7% (inactive)
18,CCOC(=O)C1=C(NC(=O)C(c2ccccc2)c2ccccc2)OCC1,-48.5% (inactive)
19,Cc1cc(Cl)ccc1NC(=O)NC(C)(C)COC(=O)Nc1cccc(Cl)c1,9.15% (inactive)
20,COc1cc(/C=C\C(=O)c2cccc([N+](=O)[O-])c2)cc(OC)c1OC,12.5% (inactive)

row,SMILES,growth inhibition
1,Cc1ccc(NC(=O)c2ccc(Cl)cc2)cc1,3.3% (inactive)
2,CCCCCCCCCC(=O)OCC1OC(n2cc(F)c(=O)[nH]c2=O)C(N)C(OC(=O)CCCCCCCCC)C1O (stereo not given),57.6% (inactive)
3,O=S1(=O)CCC(Br)c2ccccc21 (stereo not given),-38.5% (inactive)
4,O=C(O)Cn1cc(I)c(=O)c(I)c1,3.15% (inactive)
5,CC(Nc1ncccn1)Nc1ncccn1,-29.9% (inactive)
6,COc1cc(/C=C\c2ccc(SC)cc2)cc(OC)c1OC,15.3% (inactive)
7,COc1ccc(C2=NOC3COC4C=CC=CC4OCC23)cc1 (stereo not given),-17.9% (inactive)
8,CC1CCC2(C)OC1OC2CN (stereo not given),-0.55% (inactive)
9,c1ccc(-c2nsc3ccccc23)cc1,-31.1% (inactive)
10,Fc1ccc(-c2ccc(Br)cc2)cc1,-44% (inactive)
11,BrCc1cccc2cccc(CBr)c12,-10.5% (inactive)
12,CCc1cccc(CC)c1NC(=S)NN,-6% (inactive)
13,COc1ccc(C(C)(C)C#N)cc1,-12.8% (inactive)
14,O=c1c(-c2ccccc2)coc2ccccc12,-52% (inactive)
15,NCCc1ccc(O)c(O)c1,4.25% (inactive)
16,CCOC1=NC(C)C(C)N1 (stereo not given),9.05% (inactive)
17,COC(=O)C1(CC(=O)CC(=O)CC2(C(=O)OC)NC(=S)NC(=O)C2C#N)NC(=S)NC(=O)C1C#N (stereo not given),4.05% (inactive)
18,COc1ccc(C#N)c(-c2ccccc2)c1,3.05% (inactive)
19,COc1c(-c2ccc(F)cc2)oc2c(CC(=O)O)cccc2c1=O,3.2% (inactive)
20,O=S(=O)(Cl)c1cccc2c(S(=O)(=O)Cl)cccc12,-40.5% (inactive)
